Assay outcomes: PubChem, National Center for Advancing Translational Sciences (NCATS)
Compounds with a hit are over-represented: about 1.4% of the library has one in this group of screens.
ALOX12 inh: ALOX12 (human) lipoxygenase inhibition; P18054; purified 12hLO, xylenol orange hydroperoxide absorbance; Potency, µM (doses to about 108 µM), actives largely listed as inhibitors; 580,000 tested, 1.1% active
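Purified human 12hLO (150 nM final) in 25 mM Hepes, 0.01% Triton X-100, pH 7.0 was preincubated 15 min at room temperature with compound. Then 40 uM arachidonic acid was added, 30 min. Hydroperoxide was read by Fe-XO absorbance ratio 573/405 nm.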
S-ASM inh: inhibitors of human secretory acid sphingomyelinase. placental ASM, HMU-PC fluorogenic substrate, 60 min. P17405. Potency, µM (highest dose often 57.5 µM), most hits filed as inhibitors. 340,000 tested, 0.006% active
Target sequence (P17405 47-631 limits assumed): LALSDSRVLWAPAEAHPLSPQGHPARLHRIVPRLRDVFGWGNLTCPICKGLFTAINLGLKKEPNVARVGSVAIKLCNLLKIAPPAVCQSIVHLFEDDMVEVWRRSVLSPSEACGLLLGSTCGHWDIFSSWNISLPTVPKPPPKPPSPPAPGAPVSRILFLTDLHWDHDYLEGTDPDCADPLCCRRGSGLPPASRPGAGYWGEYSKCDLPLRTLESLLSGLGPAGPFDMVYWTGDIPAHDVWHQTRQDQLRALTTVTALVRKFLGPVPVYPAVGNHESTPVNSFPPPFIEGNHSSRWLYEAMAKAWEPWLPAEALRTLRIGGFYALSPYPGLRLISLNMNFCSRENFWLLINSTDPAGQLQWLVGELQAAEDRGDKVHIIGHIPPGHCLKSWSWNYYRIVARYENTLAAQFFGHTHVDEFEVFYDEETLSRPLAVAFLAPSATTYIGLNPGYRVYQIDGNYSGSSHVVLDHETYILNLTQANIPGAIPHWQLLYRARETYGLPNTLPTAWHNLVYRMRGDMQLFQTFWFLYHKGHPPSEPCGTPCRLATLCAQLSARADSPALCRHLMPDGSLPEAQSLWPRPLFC
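Human placenta-derived ASM enzyme was preincubated with compound for 10 minutes at room temperature, then given fluorogenic substrate HMU-PC0 (9 uM final) for 60 minutes at 37 °C; a pH 10 stop preceded fluorescence reading at Ex 386/Em 447 nm.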
p53 reactivator: mutant p53 re-activation in reporter cells; H1299 p53-A138V BP100-luciferase reporter, luminescence, 24 h; Potency, µM (series often up to 92.2 µM), hits mostly activators; 320,000 tested, 0.063% active; AID 504706; further: nearly all actives have a fitted effect of over 45% in size
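H1299 (p53-null), stable ts p53-A138V + BP100-Luc; 1000 cells/well, Opti-MEM/10% FBS; cpd 4 pt, 1:5; 24 h, 37 deg C, 5% CO2; detection reagent 10 min RT; luminescence.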
CCT chaperon mod: cytosolic chaperonin activity modulation; purified chaperonin ATPase assay, HTRF ADP detection, 30 min; AID 651819; activity change, % (test concentration not listed), hits read low; 360,000 tested, 0.3% active; in the data active means activity change below about -30%
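We incubate TRiC, 40 or 20 nM final, with library compounds at 76 uM and 10 uM ATP for 30 min at 37 °C. ADP formed is detected with Transcreener HTRF reagents after 30 min at room temperature.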
Mm-Cpn inhibitor: M. maripaludis TRiC chaperonin inhibition. Potency, µM (titrated, usually from 76.9 µM), most hits filed as inhibitors. purified Mm-Cpn ATPase, ADP Transcreener TR-FRET. 330,000 tested, 0.031% active; further: nearly all actives have a fitted effect of over 80% in size
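ATP (10 uM final) was added to archaeal chaperonin (25 nM final) after 10 min exposure to test compound at 37°C; after 30 min further incubation, ADP was detected by competitive TR-FRET.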
PINK1 modulator: modulators of PINK1 expression; PINK1 immunofluorescence, high-content cytometry, 24 h; Potency, µM (top dose mostly 76.6 µM), most hits filed as activators; 410,000 tested, 0.2% active; active means well fitted activation curve with a large enough effect; inconclusive means small, poorly fitted or top-dose-only effect; cell line not stated here; further: nearly all actives have a fitted effect of over 65% in size
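Stable cell line treated 24 h with compounds at 5 concentrations (CCCP controls), then fixed and immunostained for PINK1 plus nuclear and cell stains; PINK1 immunofluorescence quantified by laser-scanning microplate cytometry.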
Numbers stand for hits; i = inactive; ? = inconclusive; nt = no result given; ! = not confirmed by another sample. Unless noted, the call rests on the fitted dose curve; in most records, active means well fitted curve in the direction sought with a large enough effect; inconclusive means small, poorly fitted or top-dose-only effect, or another doubt; inactive means no such curve, though single readings can be large; an effect the other way counts as inactive or inconclusive.

SMILES | ALOX12 inh | S-ASM inh | p53 reactivator | CCT chaperon mod | Mm-Cpn inhibitor | PINK1 modulator
CCc1ccc(OCC(=O)Nc2ccc3oc(-c4ccccc4F)nc3c2)c(-n2cnnc2)c1 | i | nt | nt | nt | nt | nt
CC(C)N1C(=O)S/C(=C/c2cn(CC#N)c3ccccc23)C1=O | 4.5µM | nt | nt | nt | nt | nt
COC(=O)C1=C(C)N(Cc2ccc(Cl)cc2)C(=S)NC1c1ccc(Br)cc1 (centres undefined) | 32µM | nt | nt | nt | nt | nt
CCCOc1ccc(C(=O)NNC(=S)NC(=O)c2ccco2)cc1 | 39.8µM | i | i | i | i | i
COc1cccc(C(=O)OCc2nc(N)c3ccccc3n2)c1OC | i | nt | nt | nt | nt | nt
Cc1ccc(O)c(/C=N/NC(=O)Cc2ccc(Cl)cc2)c1 | i | i | nt | i | i | i
Cc1ccn2c(NC3CCCCC3)c(-c3ccc(SC4CCCCC4)cc3)nc2c1 | ? | nt | nt | i | nt | ?
Cc1ccc(OCC(=O)NCc2cccc(NC(=O)C3CC3)c2)c(Br)c1 | i | nt | nt | nt | nt | nt
CC1=C[C@@H](CN(C)C)[C@H](C(C)C)C[C@H]1Cc1nc2c(C)cccc2[nH]1 | i | nt | nt | nt | nt | nt
Cc1ccc(/C=C2/NC(=O)N(Cc3ccc(Br)cc3)C2=O)o1 | 45µM | i | i | i | i | i
C=CCNC(=S)N/N=C/c1cn(-c2ccccc2)nc1-c1ccc(OC)cc1 | 40µM | i | i | i | i | i
COC(=O)c1ccc(NN=Nc2ccc(C)cc2)cc1 | 18µM | i | nt | i | i | i
Cc1cc2oc(=O)cc(CN(C)CCOc3ccccc3F)c2cc1C | i | nt | nt | nt | nt | nt
Oc1ccc(/C=N/N(c2ccccc2)c2ccccc2)cc1O | i | i | i | i | i | i
N#Cc1c(NC(=O)C2CC(c3ccccc3O)=NO2)sc2c1CCC2 (centres undefined) | ? | ? | i | i | i | i
O=C1OC(CN(Cc2ccccc2)Cc2ccccc2)CN1N=Cc1ccc([N+](=O)[O-])o1 (centres undefined) | 13µM | i | nt | i | nt | i
O=[N+]([O-])c1ccc(/C=N/Nc2ccc3ccccc3c2)o1 | 10µM | ? | nt | i | i | i
Cc1ccc(CNc2nc(NCC3CC3)nc3ccsc23)c(C)c1 | ? | nt | nt | i | nt | ?
Cc1ccccc1OCC(=O)Nc1c(C(=O)c2ccc3c(c2)OCCO3)oc2ccccc12 | i | nt | nt | nt | nt | nt
O=C(Nc1ncc(Cc2ccccc2Cl)s1)C1CCCO1 (centres undefined) | i | i | 14µM | i | i | i
O=C(CSc1nnnn1Cc1ccccc1)N1CCN(S(=O)(=O)c2ccc3c(c2)CCC3)CC1 | i | nt | nt | nt | nt | nt
Cc1nc(-c2ccccc2)sc1C(=O)N1CCN(Cc2ccccc2F)CC1 | i | nt | nt | nt | nt | nt
CCn1nc(C(=O)OCc2cc(=O)oc3cc(O)ccc23)c2ccccc2c1=O | i | nt | nt | nt | nt | nt
CC(C)NC(=O)Nc1ccc(CN)cc1 | i | nt | nt | nt | nt | nt
O=S(=O)(c1ccc2[nH]c3c(c2c1)CCCC3)N1CCCCC1 | i | i | i | -73 | i | ?
SMILES | ALOX12 inh | S-ASM inh | p53 reactivator | CCT chaperon mod | Mm-Cpn inhibitor | PINK1 modulator
Cc1ccc(/C(O)=C2\C(=O)C(=O)N(CC(C)O)C2c2cccc(F)c2)cc1 (centres undefined) | 18µM | i | i | i | i | i
COC(=O)c1ccc(COC(=O)c2cc3c(s2)CCC3)o1 | 8.9µM | nt | nt | nt | nt | nt
COc1ccccc1NC(=O)N1c2ccccc2Sc2ccccc21 | ? | nt | nt | nt | nt | i
CC(C)Oc1ccc(/C=C(/C#N)c2nc3ccccc3[nH]2)cc1Br | i | nt | nt | nt | nt | nt
CCCc1cc(=O)n2nc(N(C)CC(=O)Nc3cccc(F)c3)sc2n1 | i | nt | nt | nt | nt | nt
CCOc1ccc(NC(=O)c2ccco2)c([N+](=O)[O-])c1 | i | i | 4.5µM | i | i | i
O=[N+]([O-])c1cccnc1NCCc1c[nH]c2ccccc12 | i | i | i | i | i | i
Cn1c2c(c3ccccc31)CN(C(=O)Nc1ccccc1F)CC2 | i | nt | nt | nt | nt | nt
CCOC(=O)c1cc(-c2ccccc2)sc1NC(=O)COC | i | i | i | i | i | i
CCc1nnc(NS(=O)(=O)c2ccc(NC(=S)NC(=O)/C=C/c3ccc([N+](=O)[O-])cc3)cc2)s1 | ? | i | i | i | i | i
Cc1cccc(N2CCN(CC(=O)NC(=O)NCC(F)(F)F)CC2)c1 | i | nt | nt | nt | nt | nt
CN(c1ccccc1)S(=O)(=O)CS(=O)(=O)N(C)c1ccccc1 | i | i | nt | i | nt | i
Fc1ccc(N/N=C/c2cccnc2)c(F)c1 | i | i | i | i | i | i
CCN(CC)S(=O)(=O)c1ccc(/C=C/C(=O)OCC(=O)C(C)(C)C)cc1 | i | nt | nt | nt | nt | nt
Cc1ccc(-c2csc(CCn3nc(C)c4c(C(F)(F)F)cc(=O)[nH]c43)n2)cc1 | 10µM | nt | nt | nt | nt | nt
OCC1CCN(c2ccc(-c3nc(CCCc4ccccc4)no3)cn2)CC1 | i | nt | nt | nt | nt | nt
CN1C(=O)C2(C(C#N)=C(N)N(c3cc(Cl)cc(Cl)c3)C3=C2C(=O)CCC3)c2ccccc21 (centres undefined) | i | i | i | i | i | i
CN(C)CCCN(Cc1cccc2ccccc12)Cc1cccc2ccccc12 | 5µM | nt | nt | nt | nt | nt
Cc1cccc(C(=O)NC(=S)NC(C)c2ccccc2)c1 (centres undefined) | 6.3µM | i | nt | i | nt | i
CC1=C(C)C(C)=C(C#N)C(=C(C#N)C#N)N1 | 1.1µM | i | i | i | i | i
Cc1ccc(C(=O)CSc2nnnn2C)cc1C | i | nt | nt | nt | nt | nt
COc1ccc(CNC(=O)C[C@@H]2CCNC[C@@H]2Cc2cc(-c3ccc(C(C)(C)C)cc3)on2)cc1 | 18µM | nt | nt | nt | nt | nt
Cc1ccc(Cn2c(C3CCN(C(=O)c4cccc(C)c4)CC3)n[nH]c2=O)cc1 | i | nt | nt | nt | nt | nt
Cc1ccc(C(=O)C(C)OC(=O)c2cccc(N(C)C)c2)cc1 (centres undefined) | i | nt | nt | nt | nt | nt
Cc1cccc(OCC(=O)Nc2cccc(-c3nc4ccc(C)cc4o3)c2)c1 | i | nt | nt | nt | nt | nt
CCOc1ccc2[nH]cc(C(=O)N3CCN(C4CCCCC4)CC3)c(=O)c2c1 | i | i | nt | -57 | nt | i
CCOC(=O)c1sc(N)c(C#N)c1CSc1nnc(C2CC2)n1N | i | i | i | -39 | i | i
COc1cc(-c2nc(CN3CCCC(CN)C3)c(C)o2)cc2c1OCO2 (centres undefined) | i | nt | nt | nt | nt | nt
CC(C)(C)C1C=C(Sc2ccccc2)C(=O)O1 (centres undefined) | i | i | i | i | i | 15.8µM
O=C(CSc1n[nH]c(-c2ccc(Br)cc2)n1)c1cc(F)ccc1F | 32µM | nt | nt | nt | nt | nt
